From the supplement of paper PMC11732987, “Enantioselective OTUD7B fragment discovery through chemoproteomics screening and high-throughput optimisation” (Communications Chemistry, 2025)

Assays:
Assay in all cases: log2 ratio of Biotin-Ahx-Ub-VS probe labelling (fragment/DMSO); higher = less target engagement (more negative = stronger competition), active = hit call of the paper (q ≤ 0.05, log2 ratio ≤ -1)
Details in all cases: compound concentration: 200 uM; treatment time: 3 h
USP16 = USP16 (UniProt Q9Y5T5)
Outline: (§1)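 Global-median-normalised Spectronaut label-free quantities were compared by unpaired t-test, and values are average log2 ratios of fragment over vehicle. Only proteins with ≥2 unique peptides were used. HEK293T lysate (495 µg per sample) was treated in triplicate with fragment at 200 µM or vehicle for 3 h and then with Biotin-Ahx-Ub-VS at 0.5 µM final for 1 h. Labelled DUBs were then NeutrAvidin-enriched, digested with LysC and trypsin, and run by diaPASEF LC-MS/MS.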

USP19 = target: T1, USP19 (UniProt O94966)
T1 sequence (whole entry): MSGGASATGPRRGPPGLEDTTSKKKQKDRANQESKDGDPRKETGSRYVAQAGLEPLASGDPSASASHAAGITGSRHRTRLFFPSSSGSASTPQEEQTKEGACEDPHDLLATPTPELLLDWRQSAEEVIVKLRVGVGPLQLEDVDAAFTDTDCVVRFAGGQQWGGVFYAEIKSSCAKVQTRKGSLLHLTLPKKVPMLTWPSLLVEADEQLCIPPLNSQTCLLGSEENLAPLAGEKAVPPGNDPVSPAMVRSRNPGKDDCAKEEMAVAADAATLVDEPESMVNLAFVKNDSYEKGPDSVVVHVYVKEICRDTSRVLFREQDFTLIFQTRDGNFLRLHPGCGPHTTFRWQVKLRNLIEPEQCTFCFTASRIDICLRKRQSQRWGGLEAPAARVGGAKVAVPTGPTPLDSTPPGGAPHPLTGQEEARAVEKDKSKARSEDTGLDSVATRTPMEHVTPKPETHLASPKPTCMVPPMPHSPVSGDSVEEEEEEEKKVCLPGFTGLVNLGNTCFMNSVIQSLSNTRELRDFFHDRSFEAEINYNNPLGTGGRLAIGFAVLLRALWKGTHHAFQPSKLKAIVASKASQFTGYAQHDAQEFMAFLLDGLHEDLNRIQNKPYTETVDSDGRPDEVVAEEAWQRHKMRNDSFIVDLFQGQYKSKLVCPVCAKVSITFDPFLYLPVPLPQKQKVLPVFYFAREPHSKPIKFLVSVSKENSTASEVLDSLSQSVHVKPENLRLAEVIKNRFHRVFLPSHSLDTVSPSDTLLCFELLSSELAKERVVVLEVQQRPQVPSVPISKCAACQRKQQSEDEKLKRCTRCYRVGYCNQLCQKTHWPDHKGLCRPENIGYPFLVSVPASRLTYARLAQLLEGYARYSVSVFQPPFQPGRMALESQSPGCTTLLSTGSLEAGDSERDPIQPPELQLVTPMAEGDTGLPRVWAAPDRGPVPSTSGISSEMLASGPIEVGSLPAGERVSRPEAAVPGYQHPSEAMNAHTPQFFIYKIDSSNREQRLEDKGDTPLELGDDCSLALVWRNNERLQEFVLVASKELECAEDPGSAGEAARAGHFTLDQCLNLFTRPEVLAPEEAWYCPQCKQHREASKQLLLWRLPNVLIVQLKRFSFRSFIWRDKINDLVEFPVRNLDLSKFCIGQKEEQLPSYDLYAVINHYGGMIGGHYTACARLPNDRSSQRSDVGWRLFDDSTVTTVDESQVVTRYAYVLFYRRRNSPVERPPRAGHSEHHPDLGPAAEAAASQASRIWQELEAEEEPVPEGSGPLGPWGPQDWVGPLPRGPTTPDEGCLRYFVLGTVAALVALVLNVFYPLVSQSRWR
Outline: as §1

USP24 = USP24 (UniProt Q9UPU5)
Outline: as §1

USP25 = target: T2, USP25 (UniProt Q9UHP3)
T2 sequence (whole entry): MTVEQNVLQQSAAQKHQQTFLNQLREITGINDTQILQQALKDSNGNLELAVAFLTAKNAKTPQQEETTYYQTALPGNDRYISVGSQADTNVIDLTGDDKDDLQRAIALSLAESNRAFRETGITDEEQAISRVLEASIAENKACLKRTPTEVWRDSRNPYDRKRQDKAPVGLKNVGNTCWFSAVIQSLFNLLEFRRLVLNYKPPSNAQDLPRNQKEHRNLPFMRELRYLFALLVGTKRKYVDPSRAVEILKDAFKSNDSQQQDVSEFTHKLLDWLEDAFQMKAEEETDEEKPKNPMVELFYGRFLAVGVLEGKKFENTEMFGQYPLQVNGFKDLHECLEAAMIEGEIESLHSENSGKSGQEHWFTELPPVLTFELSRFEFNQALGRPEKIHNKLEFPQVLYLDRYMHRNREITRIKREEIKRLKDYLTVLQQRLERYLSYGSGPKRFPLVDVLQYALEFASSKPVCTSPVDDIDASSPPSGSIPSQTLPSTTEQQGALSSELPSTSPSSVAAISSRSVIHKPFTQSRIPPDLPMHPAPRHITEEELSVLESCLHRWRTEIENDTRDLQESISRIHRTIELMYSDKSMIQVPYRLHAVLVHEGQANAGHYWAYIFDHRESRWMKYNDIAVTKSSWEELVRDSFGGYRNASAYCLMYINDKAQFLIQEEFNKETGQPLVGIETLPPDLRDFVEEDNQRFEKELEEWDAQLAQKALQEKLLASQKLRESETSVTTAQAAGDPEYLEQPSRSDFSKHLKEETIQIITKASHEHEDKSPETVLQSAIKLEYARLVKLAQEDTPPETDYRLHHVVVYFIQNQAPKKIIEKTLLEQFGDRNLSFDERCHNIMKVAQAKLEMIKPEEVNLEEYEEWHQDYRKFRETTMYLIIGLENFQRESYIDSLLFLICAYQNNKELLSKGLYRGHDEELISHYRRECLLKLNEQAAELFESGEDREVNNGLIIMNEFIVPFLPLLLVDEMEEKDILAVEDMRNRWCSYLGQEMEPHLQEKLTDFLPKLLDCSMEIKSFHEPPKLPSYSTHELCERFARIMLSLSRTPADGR
Outline: as §1

USP28 = target: T3, USP28 (UniProt Q96RU2)
T3 sequence (whole entry): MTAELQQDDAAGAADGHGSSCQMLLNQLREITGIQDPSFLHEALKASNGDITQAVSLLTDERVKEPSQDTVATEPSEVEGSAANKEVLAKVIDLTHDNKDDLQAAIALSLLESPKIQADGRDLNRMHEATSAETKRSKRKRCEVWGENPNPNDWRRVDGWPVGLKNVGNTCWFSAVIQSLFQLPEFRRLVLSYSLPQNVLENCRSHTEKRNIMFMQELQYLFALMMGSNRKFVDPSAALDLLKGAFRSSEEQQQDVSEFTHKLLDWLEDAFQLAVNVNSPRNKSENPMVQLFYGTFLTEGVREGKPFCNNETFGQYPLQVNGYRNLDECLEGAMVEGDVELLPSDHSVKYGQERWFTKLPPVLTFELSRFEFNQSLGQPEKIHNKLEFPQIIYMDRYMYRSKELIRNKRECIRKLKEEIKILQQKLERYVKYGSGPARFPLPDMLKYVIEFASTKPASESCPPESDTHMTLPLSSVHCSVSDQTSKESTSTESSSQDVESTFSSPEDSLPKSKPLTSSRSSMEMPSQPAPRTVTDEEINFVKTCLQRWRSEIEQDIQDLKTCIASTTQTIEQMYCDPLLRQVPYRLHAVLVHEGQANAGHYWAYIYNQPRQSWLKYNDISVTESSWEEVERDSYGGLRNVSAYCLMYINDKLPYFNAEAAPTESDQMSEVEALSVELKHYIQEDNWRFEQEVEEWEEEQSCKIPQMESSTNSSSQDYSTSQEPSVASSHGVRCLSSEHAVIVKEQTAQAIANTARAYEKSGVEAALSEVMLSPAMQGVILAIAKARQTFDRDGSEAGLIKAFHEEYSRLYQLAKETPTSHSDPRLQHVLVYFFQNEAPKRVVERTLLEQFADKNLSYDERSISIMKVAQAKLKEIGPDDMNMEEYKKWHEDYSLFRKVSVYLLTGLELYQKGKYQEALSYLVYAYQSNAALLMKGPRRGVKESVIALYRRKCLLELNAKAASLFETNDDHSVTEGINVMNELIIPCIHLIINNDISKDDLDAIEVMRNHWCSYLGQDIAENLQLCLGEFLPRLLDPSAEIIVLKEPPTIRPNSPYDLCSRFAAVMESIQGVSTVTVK
Outline: as §1

Measured: log2 ratio of Biotin-Ahx-Ub-VS probe labelling

Sequence of USP24 (Q9UPU5 whole entry): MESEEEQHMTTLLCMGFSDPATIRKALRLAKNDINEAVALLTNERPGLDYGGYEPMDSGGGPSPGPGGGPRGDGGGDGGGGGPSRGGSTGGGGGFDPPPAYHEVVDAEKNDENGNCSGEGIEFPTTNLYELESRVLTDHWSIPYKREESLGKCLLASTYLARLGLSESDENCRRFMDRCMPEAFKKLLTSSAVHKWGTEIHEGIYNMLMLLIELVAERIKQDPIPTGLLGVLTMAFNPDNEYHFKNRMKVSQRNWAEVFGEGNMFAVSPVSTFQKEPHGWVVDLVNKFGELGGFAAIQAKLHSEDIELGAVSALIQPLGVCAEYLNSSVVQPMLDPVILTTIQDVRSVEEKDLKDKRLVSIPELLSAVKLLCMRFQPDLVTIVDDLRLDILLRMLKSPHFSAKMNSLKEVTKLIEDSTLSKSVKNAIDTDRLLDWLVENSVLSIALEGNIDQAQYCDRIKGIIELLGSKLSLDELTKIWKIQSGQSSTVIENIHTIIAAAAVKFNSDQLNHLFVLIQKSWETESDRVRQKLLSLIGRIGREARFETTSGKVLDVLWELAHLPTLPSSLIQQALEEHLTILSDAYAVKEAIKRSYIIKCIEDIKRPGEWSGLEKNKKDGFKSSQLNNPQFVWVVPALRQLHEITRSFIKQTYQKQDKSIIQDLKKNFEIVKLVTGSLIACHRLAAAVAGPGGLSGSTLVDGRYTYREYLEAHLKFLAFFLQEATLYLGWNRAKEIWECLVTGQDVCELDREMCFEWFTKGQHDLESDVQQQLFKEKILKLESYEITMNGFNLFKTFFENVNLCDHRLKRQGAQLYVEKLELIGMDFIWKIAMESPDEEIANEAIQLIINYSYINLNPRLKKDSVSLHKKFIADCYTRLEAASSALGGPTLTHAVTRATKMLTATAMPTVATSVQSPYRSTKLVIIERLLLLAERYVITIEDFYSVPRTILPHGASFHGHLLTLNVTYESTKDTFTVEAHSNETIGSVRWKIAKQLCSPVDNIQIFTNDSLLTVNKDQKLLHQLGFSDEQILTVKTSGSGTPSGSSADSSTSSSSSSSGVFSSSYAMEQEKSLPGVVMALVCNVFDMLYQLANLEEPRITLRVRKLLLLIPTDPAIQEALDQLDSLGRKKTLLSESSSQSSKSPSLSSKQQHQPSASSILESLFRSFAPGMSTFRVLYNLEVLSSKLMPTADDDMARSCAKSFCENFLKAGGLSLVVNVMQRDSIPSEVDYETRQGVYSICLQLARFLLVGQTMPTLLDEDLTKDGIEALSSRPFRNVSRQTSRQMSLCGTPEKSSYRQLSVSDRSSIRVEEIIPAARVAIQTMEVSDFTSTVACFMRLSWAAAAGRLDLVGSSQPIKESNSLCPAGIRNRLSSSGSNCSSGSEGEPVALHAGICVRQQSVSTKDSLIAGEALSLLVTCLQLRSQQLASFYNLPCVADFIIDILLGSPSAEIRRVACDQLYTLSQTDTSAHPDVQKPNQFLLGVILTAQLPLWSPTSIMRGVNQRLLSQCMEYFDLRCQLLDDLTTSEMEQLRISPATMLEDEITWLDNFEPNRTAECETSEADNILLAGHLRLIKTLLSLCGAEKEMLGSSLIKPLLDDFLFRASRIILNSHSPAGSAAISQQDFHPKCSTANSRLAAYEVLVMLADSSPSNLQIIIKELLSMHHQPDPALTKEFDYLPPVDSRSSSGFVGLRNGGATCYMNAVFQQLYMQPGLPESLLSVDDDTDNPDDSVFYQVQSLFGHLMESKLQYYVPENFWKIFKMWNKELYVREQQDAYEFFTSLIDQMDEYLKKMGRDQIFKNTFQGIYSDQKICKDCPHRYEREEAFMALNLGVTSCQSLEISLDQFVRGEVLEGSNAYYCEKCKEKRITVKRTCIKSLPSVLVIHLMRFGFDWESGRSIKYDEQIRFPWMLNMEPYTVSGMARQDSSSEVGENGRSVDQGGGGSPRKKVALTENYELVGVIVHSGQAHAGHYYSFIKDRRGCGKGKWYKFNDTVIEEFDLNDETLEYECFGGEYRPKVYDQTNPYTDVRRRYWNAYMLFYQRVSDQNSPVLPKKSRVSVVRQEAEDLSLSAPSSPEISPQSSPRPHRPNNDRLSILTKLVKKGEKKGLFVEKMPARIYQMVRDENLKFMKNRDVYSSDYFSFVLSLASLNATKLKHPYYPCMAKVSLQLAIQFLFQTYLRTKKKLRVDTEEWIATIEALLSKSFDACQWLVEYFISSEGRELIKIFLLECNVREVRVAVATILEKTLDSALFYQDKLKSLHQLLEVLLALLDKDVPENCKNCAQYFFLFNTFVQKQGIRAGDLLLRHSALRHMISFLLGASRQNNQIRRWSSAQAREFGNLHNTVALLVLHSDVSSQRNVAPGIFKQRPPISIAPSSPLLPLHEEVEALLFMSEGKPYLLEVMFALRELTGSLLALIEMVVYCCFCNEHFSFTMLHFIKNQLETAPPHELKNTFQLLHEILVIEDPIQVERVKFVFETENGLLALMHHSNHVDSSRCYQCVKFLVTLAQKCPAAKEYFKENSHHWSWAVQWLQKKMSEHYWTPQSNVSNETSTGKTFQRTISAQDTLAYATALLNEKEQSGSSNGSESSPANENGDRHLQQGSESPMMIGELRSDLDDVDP
Sequence of USP16 (Q9Y5T5 whole entry, looked up, the tested form may be a part): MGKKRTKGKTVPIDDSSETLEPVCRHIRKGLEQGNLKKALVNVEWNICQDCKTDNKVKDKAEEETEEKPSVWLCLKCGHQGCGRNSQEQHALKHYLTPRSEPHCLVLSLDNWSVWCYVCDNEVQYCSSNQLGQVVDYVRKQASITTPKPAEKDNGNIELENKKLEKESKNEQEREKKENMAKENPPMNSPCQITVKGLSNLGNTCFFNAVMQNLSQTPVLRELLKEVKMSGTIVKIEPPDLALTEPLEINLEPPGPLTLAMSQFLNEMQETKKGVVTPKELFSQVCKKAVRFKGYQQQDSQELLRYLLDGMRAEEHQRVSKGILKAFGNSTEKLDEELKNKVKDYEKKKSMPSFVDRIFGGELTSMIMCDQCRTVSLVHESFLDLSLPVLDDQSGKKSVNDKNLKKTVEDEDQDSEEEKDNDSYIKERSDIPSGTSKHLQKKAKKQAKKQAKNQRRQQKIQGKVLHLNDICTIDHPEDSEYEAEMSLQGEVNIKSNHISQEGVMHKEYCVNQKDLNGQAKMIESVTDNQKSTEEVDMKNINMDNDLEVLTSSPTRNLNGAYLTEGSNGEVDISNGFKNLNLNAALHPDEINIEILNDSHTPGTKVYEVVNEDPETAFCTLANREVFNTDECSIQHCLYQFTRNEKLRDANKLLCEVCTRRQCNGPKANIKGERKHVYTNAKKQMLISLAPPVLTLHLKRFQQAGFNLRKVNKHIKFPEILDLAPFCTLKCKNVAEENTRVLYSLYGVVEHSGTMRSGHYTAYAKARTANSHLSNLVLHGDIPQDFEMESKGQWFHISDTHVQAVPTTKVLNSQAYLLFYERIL

O=C(CCl)NCc1ccc(N2CCOCC2)c(F)c1
inactive: USP16 -0.0789 | USP19 0.108 | USP24 0.223 | USP25 -0.255 | USP28 -0.606
